{"source": "ChEMBL document CHEMBL2218924", "about": "“A broad activity screen in support of a chemogenomic map for kinase signalling research and drug discovery” (Biochem J, 2013)", "key": {"[1]": {"biological_target": "Tyrosine-protein kinase SYK (Homo sapiens) (UniProt P43405)", "details": "at 10 µM"}, "[2]": {"biological_target": "T1, Mitogen-activated protein kinase kinase kinase 7 (Homo sapiens) (UniProt O43318)", "T1 sequence (whole entry)": "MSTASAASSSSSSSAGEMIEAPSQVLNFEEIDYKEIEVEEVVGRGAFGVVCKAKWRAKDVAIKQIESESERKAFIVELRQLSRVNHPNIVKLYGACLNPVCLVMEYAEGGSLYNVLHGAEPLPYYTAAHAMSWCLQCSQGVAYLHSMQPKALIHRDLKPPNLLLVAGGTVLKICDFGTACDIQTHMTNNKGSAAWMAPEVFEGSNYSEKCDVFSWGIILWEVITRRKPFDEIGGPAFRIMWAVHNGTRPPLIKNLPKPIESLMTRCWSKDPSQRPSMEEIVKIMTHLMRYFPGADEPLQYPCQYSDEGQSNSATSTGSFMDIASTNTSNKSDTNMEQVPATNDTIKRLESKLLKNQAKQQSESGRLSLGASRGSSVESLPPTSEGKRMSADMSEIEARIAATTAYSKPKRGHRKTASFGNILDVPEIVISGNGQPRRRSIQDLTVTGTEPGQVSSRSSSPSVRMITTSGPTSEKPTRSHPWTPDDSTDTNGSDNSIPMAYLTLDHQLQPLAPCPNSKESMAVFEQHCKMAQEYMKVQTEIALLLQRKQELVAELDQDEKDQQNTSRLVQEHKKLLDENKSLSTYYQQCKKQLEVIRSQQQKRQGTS", "details": "at 1 µM"}, "[3]": {"biological_target": "T1, Mitogen-activated protein kinase kinase kinase 7 (Homo sapiens)", "details": "at 10 µM"}, "[4]": {"biological_target": "T2, Serine/threonine-protein kinase TAO1 (Homo sapiens) (UniProt Q7L7X3)", "T2 sequence (whole entry)": "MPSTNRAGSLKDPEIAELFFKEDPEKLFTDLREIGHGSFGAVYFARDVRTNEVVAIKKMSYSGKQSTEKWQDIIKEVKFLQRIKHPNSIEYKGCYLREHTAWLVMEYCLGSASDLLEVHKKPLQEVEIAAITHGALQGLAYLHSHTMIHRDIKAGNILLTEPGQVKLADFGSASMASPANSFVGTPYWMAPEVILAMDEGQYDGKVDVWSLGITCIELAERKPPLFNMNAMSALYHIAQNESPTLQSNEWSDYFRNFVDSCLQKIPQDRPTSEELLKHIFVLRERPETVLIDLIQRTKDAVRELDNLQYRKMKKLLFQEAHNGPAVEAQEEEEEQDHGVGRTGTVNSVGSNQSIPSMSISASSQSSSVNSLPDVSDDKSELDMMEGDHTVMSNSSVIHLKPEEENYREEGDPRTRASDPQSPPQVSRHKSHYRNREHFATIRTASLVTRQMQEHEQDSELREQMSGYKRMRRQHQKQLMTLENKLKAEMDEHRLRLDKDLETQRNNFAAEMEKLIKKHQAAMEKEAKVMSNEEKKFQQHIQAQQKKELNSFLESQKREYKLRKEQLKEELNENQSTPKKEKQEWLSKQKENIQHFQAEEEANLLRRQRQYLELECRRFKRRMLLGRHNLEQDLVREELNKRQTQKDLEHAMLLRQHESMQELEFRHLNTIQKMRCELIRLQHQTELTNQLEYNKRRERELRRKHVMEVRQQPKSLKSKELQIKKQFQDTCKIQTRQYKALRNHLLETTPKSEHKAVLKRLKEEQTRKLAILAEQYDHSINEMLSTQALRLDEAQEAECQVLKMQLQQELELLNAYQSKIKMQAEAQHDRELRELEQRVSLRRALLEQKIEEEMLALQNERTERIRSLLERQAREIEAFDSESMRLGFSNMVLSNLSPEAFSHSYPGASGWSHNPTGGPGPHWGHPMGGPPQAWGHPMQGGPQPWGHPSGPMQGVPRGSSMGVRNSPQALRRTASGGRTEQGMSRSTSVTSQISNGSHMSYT", "details": "at 1 µM"}, "[5]": {"biological_target": "T2, Serine/threonine-protein kinase TAO1 (Homo sapiens)", "details": "at 10 µM"}, "[6]": {"biological_target": "T3, Serine/threonine-protein kinase TAO2 (Homo sapiens) (UniProt Q9UL54)", "T3 sequence (whole entry)": "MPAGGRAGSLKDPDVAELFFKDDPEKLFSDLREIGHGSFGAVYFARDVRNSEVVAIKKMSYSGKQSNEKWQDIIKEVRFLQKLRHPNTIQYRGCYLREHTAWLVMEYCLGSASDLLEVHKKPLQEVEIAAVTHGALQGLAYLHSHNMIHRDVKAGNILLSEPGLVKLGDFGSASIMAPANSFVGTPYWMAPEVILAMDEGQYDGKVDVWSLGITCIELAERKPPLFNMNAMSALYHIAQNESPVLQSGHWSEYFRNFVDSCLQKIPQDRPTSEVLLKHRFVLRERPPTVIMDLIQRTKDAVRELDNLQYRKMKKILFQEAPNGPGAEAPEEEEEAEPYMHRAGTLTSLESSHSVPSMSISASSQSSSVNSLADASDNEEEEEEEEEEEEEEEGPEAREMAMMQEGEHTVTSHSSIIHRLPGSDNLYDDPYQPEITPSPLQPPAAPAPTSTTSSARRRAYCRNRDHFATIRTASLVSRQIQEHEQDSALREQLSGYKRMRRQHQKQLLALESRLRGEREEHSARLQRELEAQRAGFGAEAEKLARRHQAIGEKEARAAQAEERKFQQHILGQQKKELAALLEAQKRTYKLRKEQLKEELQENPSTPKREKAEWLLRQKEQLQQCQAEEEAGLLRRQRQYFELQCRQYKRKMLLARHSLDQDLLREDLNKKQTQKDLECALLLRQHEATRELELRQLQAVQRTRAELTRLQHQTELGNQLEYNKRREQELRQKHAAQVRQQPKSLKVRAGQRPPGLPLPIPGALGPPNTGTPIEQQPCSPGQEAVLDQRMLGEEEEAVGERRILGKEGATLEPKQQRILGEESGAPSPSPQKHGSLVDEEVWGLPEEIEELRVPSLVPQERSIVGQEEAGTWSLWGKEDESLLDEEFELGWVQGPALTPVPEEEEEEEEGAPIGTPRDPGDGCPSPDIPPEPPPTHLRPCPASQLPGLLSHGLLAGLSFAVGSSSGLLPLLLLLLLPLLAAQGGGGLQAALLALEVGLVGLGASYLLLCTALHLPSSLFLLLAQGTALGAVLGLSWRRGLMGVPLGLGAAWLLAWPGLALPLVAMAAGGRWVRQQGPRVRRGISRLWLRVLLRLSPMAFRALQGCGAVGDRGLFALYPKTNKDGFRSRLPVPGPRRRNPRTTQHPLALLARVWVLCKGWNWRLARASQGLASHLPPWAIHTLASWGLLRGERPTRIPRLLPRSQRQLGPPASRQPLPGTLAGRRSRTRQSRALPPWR", "details": "at 1 µM"}, "[7]": {"biological_target": "T3, Serine/threonine-protein kinase TAO2 (Homo sapiens)", "details": "at 10 µM"}, "[8]": {"biological_target": "T4, Serine/threonine-protein kinase TAO3 (Homo sapiens) (UniProt Q9H2K8)", "T4 sequence (whole entry)": "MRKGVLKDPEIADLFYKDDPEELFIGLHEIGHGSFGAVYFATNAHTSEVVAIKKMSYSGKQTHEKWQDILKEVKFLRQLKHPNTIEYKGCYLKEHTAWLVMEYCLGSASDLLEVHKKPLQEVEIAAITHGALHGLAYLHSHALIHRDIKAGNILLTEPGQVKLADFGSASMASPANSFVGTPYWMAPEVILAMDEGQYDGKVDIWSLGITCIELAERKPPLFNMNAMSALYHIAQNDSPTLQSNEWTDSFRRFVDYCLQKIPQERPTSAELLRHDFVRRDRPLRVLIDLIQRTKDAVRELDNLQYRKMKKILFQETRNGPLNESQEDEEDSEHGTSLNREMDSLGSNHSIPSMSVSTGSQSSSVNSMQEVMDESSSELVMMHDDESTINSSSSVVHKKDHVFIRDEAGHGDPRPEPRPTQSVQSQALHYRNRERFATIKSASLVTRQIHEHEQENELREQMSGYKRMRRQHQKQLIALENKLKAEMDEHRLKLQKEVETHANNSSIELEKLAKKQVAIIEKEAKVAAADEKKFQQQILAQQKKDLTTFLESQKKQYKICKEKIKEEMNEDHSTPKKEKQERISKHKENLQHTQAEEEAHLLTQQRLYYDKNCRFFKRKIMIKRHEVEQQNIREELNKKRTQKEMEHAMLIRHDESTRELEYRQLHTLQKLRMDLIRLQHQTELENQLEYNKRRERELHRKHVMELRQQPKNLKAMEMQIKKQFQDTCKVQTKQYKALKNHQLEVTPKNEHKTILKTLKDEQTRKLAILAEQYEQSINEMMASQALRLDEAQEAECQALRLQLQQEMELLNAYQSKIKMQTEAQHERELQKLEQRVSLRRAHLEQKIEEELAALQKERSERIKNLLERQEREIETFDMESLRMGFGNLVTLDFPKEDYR", "details": "at 1 µM"}}}
{"compound": "O=C(c1cc2cc(O)ccc2[nH]1)c1cc2cc(O)ccc2[nH]1", "values": [{"measurement": "residual activity", "setting": "[1]", "result": 46, "unit": "%"}, {"measurement": "residual activity", "setting": "[2]", "result": 62, "unit": "%"}, {"measurement": "residual activity", "setting": "[3]", "result": 23, "unit": "%"}, {"measurement": "residual activity", "setting": "[4]", "result": 70, "unit": "%"}, {"measurement": "residual activity", "setting": "[5]", "result": 28, "unit": "%"}, {"measurement": "residual activity", "setting": "[6]", "result": 80, "unit": "%"}, {"measurement": "residual activity", "setting": "[7]", "result": 32, "unit": "%"}, {"measurement": "residual activity", "setting": "[8]", "result": 66, "unit": "%"}]}
